In the supplement of paper PMC3414501:
Structures can show the parent of a compound that is named as a salt.

Tests used:
[1] = tested on: S. cerevisiae SK1 pCDA2-eGFP (USY613), sporulating; assay: CDA2-GFP sporulation assay sensitivity score (z-score vs DMSO controls); higher = stronger inhibition of sporulation, active = hit call of the paper;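 further: active if sensitivity score above 5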
[2] = tested on: S. cerevisiae AD1-9 (efflux-pump deficient), vegetative growth in YPD; assay: growth sensitivity score (doubling time z-score vs DMSO controls); higher = slower growth, strongly negative scores also mark growth inhibition (complete suppression), active = hit call of the paper
Outline: (§1)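 Yeast (Saccharomyces cerevisiae BY4741 and AD1-9) was grown in rich medium in microtiter plates from a starting OD600 of 0.065, with optical density read every 15 min over 24 hours. The growth sensitivity score was the difference between compound and solvent-only means, divided by the solvent-only standard deviation. Every experiment had eight solvent-only wells.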

[3] = tested on: S. cerevisiae BY4741 (wild-type), vegetative growth in YPD; assay: as above
Outline: as §1

SMILES	CDA2-GFP sporulation assay sensitivity score [1]	growth sensitivity score [2]	growth sensitivity score [3]
CC(C)(C)NC(=O)[C@H]1CC[C@H]2[C@@H]3CC[C@H]4NC(=O)C=C[C@]4(C)[C@H]3CC[C@]12C [Finasteride] (stock concentration (mM, diluted 1:100): 10)	3.51 (inactive)	20.2 (active)	1.37 (inactive)
O=c1ncc(F)c[nH]1 [5-Fluoro-2-Pyrimidone] (stock concentration (mM, diluted 1:100): 10)	0.54 (inactive)	-0.92 (inactive)	-2.08
COc1cc2nc(N3CCN(C(=O)c4ccco4)CC3)nc(N)c2cc1OC [Prazosin] (stock concentration (mM, diluted 1:100): 10)	1.07 (inactive)	2.31 (active)	-0.58 (inactive)
C[C@@H](c1ncncc1F)[C@](O)(Cn1cncn1)c1ccc(F)cc1F [Voriconazole] (stock concentration (mM, diluted 1:100): 9.9)	-0.46 (inactive)	20.3 (active)	43.3 (active)
CNNCc1ccc(C(=O)NC(C)C)cc1 [Procarbazine hydrochloride] (stock concentration (mM, diluted 1:100): 8.6)	-0.1 (inactive)	-0.84 (inactive)	0.69 (inactive)
O=C(O)c1cc(/N=N/c2ccc(S(=O)(=O)Nc3ccccn3)cc2)ccc1O [Sulfasalazine] (stock concentration (mM, diluted 1:100): 10)	2.13 (inactive)	-2.95	-2.26
CCN1CCC[C@H]1CNC(=O)c1c(O)c(Cl)cc(Cl)c1OC [Raclopride] (stock concentration (mM, diluted 1:100): 10)	0.74 (inactive)	-1.88 (inactive)	0.66 (inactive)
O=C(O)CCc1nc(-c2ccccc2)c(-c2ccccc2)o1 [Oxaprozin] (stock concentration (mM, diluted 1:100): 10)	-0.84 (inactive)	5.72 (active)	0.61 (inactive)
O=C(O[C@@H]1C[C@@H]2C[C@H]3C[C@H](C1)N2CC3=O)c1c[nH]c2ccccc12 [Dolasetron mesylate] (stock concentration (mM, diluted 1:100): 10.4)	-1 (inactive)	-0.71 (inactive)	0.44 (inactive)
O=c1n(CCCN2CCN(c3cccc(Cl)c3)CC2)nc2ccccn12 [Trazodone hydrochloride] (stock concentration (mM, diluted 1:100): 10)	5.45 (inactive)	-3.23	0.24 (inactive)
CCn1cc(C(=O)O)c(=O)c2cc(F)c(N3CCN(C)CC3)cc21 [Pefloxacin mesylate] (stock concentration (mM, diluted 1:100): 7.9)	-0.85 (inactive)	3.65 (active)	-1.1 (inactive)
CCS(=O)(=O)CCn1c([N+](=O)[O-])cnc1C [Tinidazole] (stock concentration (mM, diluted 1:100): 10)	1.26 (inactive)	-0.62 (inactive)	-0.09 (inactive)
COCCCC/C(=N\OCCN)c1ccc(C(F)(F)F)cc1 [Fluvoxamine] (stock concentration (mM, diluted 1:100): 7.7)	-1.51 (inactive)	9.45 (active)	2.43 (active)
Nc1nc(N)nc(-c2cc(Cl)ccc2Cl)n1 [Irsogladine maleate] (stock concentration (mM, diluted 1:100): 6.9)	0.91 (inactive)	-0.44 (inactive)	-1.26 (inactive)
O=C1C(c2c(O)[nH]c3ccccc23)=Nc2ccccc21 [Indarubicin] (stock concentration (mM, diluted 1:100): 10)	9.61 (inactive)	-1.23 (inactive)	-1.62 (inactive)
CN(C)CC[C@@H](c1ccc(Cl)cc1)c1ccccn1 [Dexchlorpheniramine maleate] (stock concentration (mM, diluted 1:100): 7)	7.64 (inactive)	-0.12 (inactive)	0.54 (inactive)
Cc1cccc(Nc2ccncc2S(=O)(=O)NC(=O)NC(C)C)c1 [Torasemide] (stock concentration (mM, diluted 1:100): 9.9)	-0.45 (inactive)	-2.4	-0.66 (inactive)
